# This is a sample that favours compounds with a hit; in the whole collection about 1.6% have one here.
# eIF4E-4G inh – inhibitors of eIF4E and eIF4G interaction in translation initiation; P63073+Q04637; TR-FRET eIF4E-eIF4GI(517-606) binding, 2 h; inhibition, % at 21.7 µM; 0.37% of 220,000 active; AID 782;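 active = inhibition above about 30%, limit read from the data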;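 note: 0% = full FRET control wells and 100% = background wells lacking eIF4GI fragment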
# eIF4H FP inh – inhibitors of RNA binding by human eIF4H; Q15056; eIF4H fluorescence polarization binding assay; inhibition, % at 35 µM; 0.94% of 290,000 active; AID 2012;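 note: calls also rest on retests at 20 µM and on dose response follow-up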
# PERK inhibitor – human PERK inhibition, primary cell-based screen; CHO PERK-DD fusion, SEAP luminescence translation reporter; inhibition, % at 5.6 µM; 0.17% of 220,000 active; AID 1416;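 active = inhibition above the mean inhibition of all tested compounds plus 3 SD, set separately per screening campaign, cut at about 2.9% in these data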;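 note: PERK kinase domain activated by AP20187 dimerizer at 100 nM; 0% = DMSO with dimerizer and 100% = rapamycin at 8.4 µM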
# MLLE-PAM2 inh – inhibitors of microRNA-mediated deadenylation, human PABP1 MLLE binding | P11940 | GST-MLLE / FITC-PAM2 fluorescence polarization | inhibition, % at 20 µM | 0.36% of 360,000 active; in the data active = inhibition above about 35%, passing the limit was not always enough;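 note: plate controls were DMSO wells with GST-MLLE for no effect and wells lacking GST-MLLE protein for full effect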
# PABP polyA inh – blocks human PABP binding to poly(A) RNA; fluorescence polarization; inhibition, % at 35 µM; 1% of 290,000 active; P11940;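 note: calls also rest on retests at 20 µM and on dose response follow-up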
# Numbers without * were called inactive; ? = inconclusive; . = no result given; + = active, no number; ! = a repeat was not active; [ ] = another dose, or the depositor's remark. Unless noted, the rule behind the calls is not given here.
SMILES,eIF4E-4G inh,eIF4H FP inh,PERK inhibitor,MLLE-PAM2 inh,PABP polyA inh
Cc1ccc(C)c(S(=O)(=O)Nc2ccc(C(=O)NCC(c3ccco3)N3CCCCC3)cc2)c1 (stereo not drawn),.,2,.,2,0
CCc1nnc(NC(=O)CCC(=O)N2CCN(CCOc3ccc(C)cc3)CC2)s1,-6,50*,-2,3,-6
O=C(O)C(O)c1ccco1 (stereo not drawn),22,104*,1,-7,7.9*
CSC1=N/C(=C\c2ccccc2F)C(=O)S1,-7,-1,2,9,7
C/C(=N\N=C1\NC(=O)C(CC(=O)Nc2ccc(Cl)cc2)S1)c1ccco1 (stereo not drawn),6,50,0,10,56*
Cc1nc(CCNC(=O)CC2C(=O)NCCN2Cc2ccccc2)sc1C (stereo not drawn),.,7,.,38*,14
O=C(c1ccccc1Cl)N(C(=O)c1ccccc1Cl)c1nccc(-c2cccs2)n1,5,4,0,5,29
Cc1cccc(NC(=O)CSc2nc(N)cc(N)n2)c1,-1,1,0,-8,2
O=C(O)CCC(=O)Nc1sc2c(c1C(=O)Nc1cccc3ccccc13)CCCCC2,1,58*,0,-78,1.4*
CCc1nc2c(OCC(=O)C(C)(C)C)cccn2c1N(C)C(=O)C1CC1,.,.,.,15,.
O=C(C1COc2ccccc2O1)N1CCN(Cc2ccc(Br)cc2F)CC1 (stereo not drawn),.,-17,.,2,2
COc1cc2c(cc1/C=C1/NC(=O)N(CC(=O)Nc3ccccc3)C1=O)OCO2,4,3,1,-22,-12
COc1ccccc1C(=O)NC(=O)OCCn1c(C)cnc1[N+](=O)[O-],3,7,0,14,0
O=C(Nc1nc2ccsc2c(=O)s1)c1ccco1,-7,64*,0,-6,23
COc1cccc(NC2=C(NCCO)C(=O)c3ccccc3C2=O)c1,.,17,.,22,12
CNCc1ccccc1Sc1ccc(O)c(O)c1,23,36,1,40*,17
N=c1n(CCN2CCCC2)c2ccccc2n1CC(O)c1ccco1 (stereo not drawn),4,17,0,44*,28
CCCCn1c2ccc(F)cc2c2nnc(SCCN3CCOCC3)nc21,.,-7,.,45*,8
CCN(CC(=O)Nc1c(F)cccc1F)C(=O)Cc1ccc2c(c1)CCC2,.,.,.,41*,.
CC(C)Cn1c(N)c(C(=O)CSc2nc3ncc(Cl)cc3[nH]2)c(=O)n(C)c1=O,.,.,.,-80,.
CCn1c(=O)c2c3c(sc2n2c(=S)[nH]nc12)CCC3,52*,-10,0,-60,8
CCNC1=C(Cl)C(=O)c2ccccc2C1=O,5,-13,1,7,10
COc1ccccc1C(=O)Nc1cc(C)on1,.,-6,.,11,-2
CC(C)OC(=O)c1nn2c(C(F)(F)F)cc(-c3ccc(Br)o3)nc2c1Br,1,44*,-1,26,72*
C=CCn1c(SCc2cc(=O)n3ccsc3n2)nnc1C1CCCCC1,-3,73*,-1,-32,26*
SMILES,eIF4E-4G inh,eIF4H FP inh,PERK inhibitor,MLLE-PAM2 inh,PABP polyA inh
CCn1c(C)c(C(C)=O)c(N2CCN(c3ccccc3)CC2)nc1=S,6,128*,0,-1,120*
COc1ccc(-c2cc(C(=O)N3CCN(c4ncccn4)CC3)c3ccccc3n2)c(OC)c1,15,-11,-1,22,4
Nc1ccccc1C(=O)N1CCCC1,0,5,3.1*,8,-14
Cc1cc[n+](-c2nc3ccccc3nc2[N-]S(=O)(=O)c2ccccc2)cc1,-1,51*,2,15,+
O=C(CNCc1ccccn1)Nc1cc(S(=O)(=O)N2CCCCC2)ccc1Cl,-1,3,0,3,20
O=Cc1cc([N+](=O)[O-])ccc1N1CCOCC1,-1,8,0,-1,4
CC1(C)Cc2nc3sc4c(SCC(=O)O)ncnc4c3cc2CO1,-2,-4,1,7,8
CCCN1C(=O)/C(=c2\sc3nc(=O)c(Cc4ccc(C)cc4)nn3c2=O)c2ccccc21,2,3,0,35,-5
CCCCN1/C(=C/c2cccc[n+]2C)Sc2cc(NC(C)=O)ccc21,.,0,.,-142,61*
O=C(COC(=O)c1cccc(S(=O)(=O)NCc2ccccc2)c1)NCC1CCCO1 (stereo not drawn),1,-4,1,4,-1
S=C(Nc1ccccc1)Nc1ccc(OCc2ccccc2)cc1,-13,-3,2,17,-4
O=c1oc2cc([N+](=O)[O-])ccc2nc1/C=C(O)/C=C/c1ccccc1,3,72*,-1,.,28
O=C(/C=C/c1ccco1)Oc1ccc(C(=S)N2CCOCC2)cc1,-2,97*,1,8,+
CCOc1cc(N2CCOCC2)c(OCC)cc1NC(=O)CN1CCCC(C)C1 (stereo not drawn),2,?,-1,-10,77*
N#C/C(=C\c1ccc(Sc2nc3ccccc3[nH]2)o1)c1ccccc1,.,-8,-1,-73,-2
CCN(CC)CCOC(=O)C(c1ccccc1)c1ccccc1,0,-8,1,-11,-1
NC(=O)c1sc2nc(-c3ccco3)ccc2c1N,1,92*,1,-2,80*
COCCSc1ccccc1C(=O)Nc1cc(C)on1,52*,-1,0,12,5
COc1ccc(NC(=S)Nc2ccc3cn[nH]c3c2)cc1,-5,-1,0,11,5
O=C(NCC1CCCO1)c1cc(-c2ccco2)nc2ccccc12 (stereo not drawn),12,82*,-1,13,24*
CCOC(=O)C1=C(O)/C(=C/c2ccc(-c3ccccc3C(=O)O)o2)SC1=Nc1ccc(OC)cc1,2,78*,1,-75,82*
O=C(NNC(=O)c1ccccc1Br)c1ccc2nc[nH]c2c1,.,84*,.,0,69*
CCCNC(=O)C1Cc2cc(S(=O)(=O)N3CCCC3)ccc2N1C(C)=O (stereo not drawn),.,-2,.,-6,5
O=C(Nc1ccccc1OC(F)F)c1cc2c(s1)CCC2,-3,84*,1,1,5
COCCCNC(=S)NNC(=O)c1cc(C2CC2)nc2ccccc12,.,-6,.,-12,0
SMILES,eIF4E-4G inh,eIF4H FP inh,PERK inhibitor,MLLE-PAM2 inh,PABP polyA inh
CC(C)(C)SCCNC(=O)CN1C(=O)c2cccc3cccc1c23,.,-14,.,0,-3
COc1ccc(NC(=O)CN(C)CC(=O)c2[nH]c(C)c(C(C)=O)c2C)cc1,.,.,.,-3,.
Cc1cccc(NC(=O)CSc2nnc(-c3ccco3)c(-c3ccco3)n2)c1C,20,91*,0,33,62*
Cc1cc(C(=O)CSc2nnc(-c3ccco3)o2)c(C)n1Cc1ccco1,3,65*,0,-44,36*
CCSc1nc2c(c(=O)[nH]1)C(c1ccccn1)C1=C(CC(C)(C)CC1=O)N2 (stereo not drawn),2,-13,0,-6,-5
O=C(c1ccccc1)N1CCCN(c2nccc(C(F)(F)F)n2)CC1,3,-4,0,-2,8

# From PubChem BioAssay
